From PubChem BioAssay
FBW7 activator = FBW7 E3 ligase activators, primary screen, biochemical, AlphaScreen, human | F-box/WD repeat-containing protein 7 (Homo sapiens), Q969H0 | AlphaScreen FBW7–phospho-cyclin E peptide binding, activator screen | normalized activity (activation), % at 26.1 µM | hit rate 0.13% among 650,000 | AID 1259310, 2017; in the data active = normalized activity above about 1.9%;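 note: purified mutant Fbw7 with reduced substrate affinity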
Target sequence (Q969H0 whole entry, looked up): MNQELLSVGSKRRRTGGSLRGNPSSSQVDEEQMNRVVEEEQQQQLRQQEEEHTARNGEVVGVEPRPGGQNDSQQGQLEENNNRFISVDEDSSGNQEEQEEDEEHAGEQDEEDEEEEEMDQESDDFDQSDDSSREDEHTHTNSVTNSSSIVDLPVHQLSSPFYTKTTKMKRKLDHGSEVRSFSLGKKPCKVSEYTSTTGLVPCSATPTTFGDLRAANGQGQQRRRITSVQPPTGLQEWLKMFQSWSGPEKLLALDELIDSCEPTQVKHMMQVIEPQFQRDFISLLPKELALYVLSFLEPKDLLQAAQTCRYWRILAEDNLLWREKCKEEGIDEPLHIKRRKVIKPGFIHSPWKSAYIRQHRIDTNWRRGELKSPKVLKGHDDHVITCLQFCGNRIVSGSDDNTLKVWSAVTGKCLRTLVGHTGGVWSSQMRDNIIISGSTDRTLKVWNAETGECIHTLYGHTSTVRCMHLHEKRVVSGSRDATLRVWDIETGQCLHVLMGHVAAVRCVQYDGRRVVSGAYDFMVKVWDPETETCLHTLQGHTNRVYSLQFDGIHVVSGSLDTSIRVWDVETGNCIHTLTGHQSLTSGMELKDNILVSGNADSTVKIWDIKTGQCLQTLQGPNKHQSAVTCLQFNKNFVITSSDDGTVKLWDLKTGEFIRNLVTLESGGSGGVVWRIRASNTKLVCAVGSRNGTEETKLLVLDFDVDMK
MITF primary = MITF inhibitors, primary screen, biochemical, AlphaScreen, human; Microphthalmia-associated transcription factor (Homo sapiens), O75030; AlphaScreen MITF homodimerization, bead proximity signal; inhibition, % at 2.6 µM; hit rate 0.91% among 650,000; AID 1259374, 2018; in the data active = inhibition above about 50%;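 note: 0% = vehicle wells with protein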
GPR151 activ = activators of human GPR151, primary screen, cell-based, PathHunter beta-arrestin, luminescence; AID 1508602, 2020; hit rate 1% among 650,000; G-protein coupled receptor 151 (Homo sapiens), Q8TDV0; PathHunter beta-arrestin GPR151 cells; activation, % at 11.2 µM; in the data active = activation above about 4.9%;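 note: 0% = median of compound wells and 100% = cells with positive control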
TEAD-YAP block = TEAD-YAP interaction inhibition, primary screen, TEAD-YAP interaction inhibitor project, luminescence, HEK-TIYL cells | TEAD-Gal4/YAP UAS-luciferase luminescence | inhibition, % at 9.12 µM | hit rate 1.4% among 640,000; in the data active = inhibition above about 32%;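 note: 0% = median of test compound wells and 100% = reference inhibitor wells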
GPR151 confirm = GPR151 activators, triplicate retest, confirmation, cell-based, PathHunter beta-arrestin, luminescence; GPR151 PathHunter beta-arrestin cells, 90 min; % of EA-reagent control over plate median; shares compounds with GPR151 activ; AID 1508609, 2020; activation, % at 11.2 µM; 6,700 tested, under 10 active;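 active = mean percent activation across replicates above the confirmation screen cutoff of 4.91%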
GPR119 ag = GPR119 activators in beta-arrestin cells, counter-screen for GPR151 activator project, cell-based, PathHunter beta-arrestin, luminescence, triplicate | shares compounds with GPR151 activ | 90 min; 0 = compound-well median, 100 = enzyme-acceptor control | activation, % at 11.2 µM | hit rate 0.3% among 6,700 | AID 1508611, 2020;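 active = mean percent activation in the counterscreen above 29.09%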;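 note: counterscreen on off-target GPR119 to flag nonselective hits from the GPR151 activator screen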
Starred values were filed as active, the others as inactive; nt = not tested or not shown. Only some compounds are listed: those with a hit (about 3.5% of all), similar ones and a draw of the others.

SMILES | FBW7 activator | MITF primary | GPR151 activ | TEAD-YAP block | GPR151 confirm | GPR119 ag
Cc1cc(OCCNCCO)ccc1C(C)C | 0 | 4 | 0 | -6 | nt | nt
O=C(O)CC(NC(=O)C12CC3CC(CC(C3)C1)C2)c1ccc(Cl)cc1 (stereo not given) | 0 | 1 | 2 | 12 | nt | nt
CCOc1ccccc1C(=O)OCC(=O)NCC(F)(F)F | 0 | 7 | 0 | 3 | nt | nt
CN1CCC(N(C(=O)c2ccc(C(F)(F)F)cc2)C2CCN(C)CC2)CC1 | 0 | -4 | 6.2* | -7 | -1 | -12
COc1ccc(CNC(=O)CCCc2nc3ccccc3c(=O)[nH]2)cc1 | 0 | -3 | 6.3* | -2 | 1 | 6
Cc1cccc(-n2cnc3cc(C(=O)NCc4ccc5c(c4)OCO5)ccc32)c1 | 0 | 15 | 7.0* | 5 | -1 | -7
CCCOc1ccc(C(N)=O)cc1OC | 0 | 21 | 5.6* | 4 | 1 | 7
COc1ccc(-c2nnc(SCC(=O)Nc3cccc(Cl)c3C)nc2-c2ccc(OC)cc2)cc1 | 0 | 2 | 5.8* | 9 | -1 | -6
Cc1nc2ccccc2c(=O)n1-c1ccc(NC(=O)c2cc3ccccc3oc2=O)cc1 | 0 | 6 | 1 | 1 | nt | nt
CC(=O)c1ccc(N=Cc2nc(-c3ccccc3Br)oc2O)cc1 | 0 | 18 | 1 | 2 | nt | nt
CCOc1ccccc1NC(=O)c1cc(S(=O)(=O)NCCc2ccccc2)ccc1F | 0 | 11 | 5.0* | -3 | 0 | -15
O=c1[nH]c(=O)c2sc3nc(-c4ccncc4)cc(C(F)(F)F)c3c2[nH]1 | 0 | 2 | 6.3* | 2 | 1 | 2
CC(=O)c1ccc(NC(=O)c2ccc(S(=O)(=O)N3CCCC3)cc2)cc1 | 0 | 11 | 5.0* | 1 | -1 | -13
CCc1ccc(C2=CC(c3cccc(OC)c3OC)n3ncnc3N2)cc1 (stereo not given) | 0 | 2 | 2 | -6 | nt | nt
CCOC(=O)c1cc2c(c(CSc3nc4ccccc4c(=O)n3Cc3ccc4c(c3)OCO4)c1)OCOC2 | 0 | -7 | 4.9* | -7 | 3 | 10
Nc1nnc(-c2ccc(-c3ccc(-c4nnc(N)o4)s3)s2)o1 | 0 | -1 | 0 | 13 | nt | nt
COc1cccc(CC2(C3CCN(Cc4ccccc4F)CC3)NC(=O)N(C)C2=O)c1 (stereo not given) | 0 | 1 | 5.0* | 8 | 1 | 4
Cc1cc(OCCNCCN)ccc1C(C)C | 0 | -7 | -1 | 4 | nt | nt
COc1cc(N2CCOCC2)ccc1/C=C1\C(=O)NC(=S)N(c2ccc(F)cc2)C1=O | 0 | 7 | 5.2* | 8 | 0 | -4
CN1/C(=C(/C#N)c2nc(C#N)c(C#N)nc2N2CCCC2)Nc2ccccc21 | 0 | -2 | 0 | 0 | nt | nt
CCOc1ccc(Nc2nc(C)c(C(C)=O)s2)cc1 | 0 | 0 | 2 | -70 | nt | nt
C/C(CC(=O)Nc1cccc2c1CCCC2)=N\NC(=O)c1cccc(C)c1 | 0 | 9 | -1 | -26 | nt | nt
O=C(CN1CCN(S(=O)(=O)c2ccc3c(c2)OCCO3)CC1)c1cccs1 | 0 | 0 | 9.7* | -3 | 0 | -1
N=C1C(c2ccccc2)=C(O)CN1c1ccc(C(=O)O)cc1 | 0 | 6 | 1 | -7 | nt | nt
O=C(CCC1CCCCC1)Nc1ccccc1F | 0 | 0 | 0 | -34 | nt | nt
SMILES | FBW7 activator | MITF primary | GPR151 activ | TEAD-YAP block | GPR151 confirm | GPR119 ag
Cc1ccc(-c2nnc3sc(NC(=O)c4cccs4)nn23)cc1 | 0 | 0 | 1 | -2 | nt | nt
COc1cccc(CNC(=O)C(NS(=O)(=O)c2cccc3nsnc23)C(C)C)c1 (stereo not given) | 0 | 1 | 7.1* | 4 | 0 | 1
COc1ccc2nc(Cl)c(C3CC(c4ccc(OC)c(OC)c4)=NN3C(=O)c3ccccc3Cl)cc2c1 (stereo not given) | 0 | 27 | 1 | 2 | nt | nt
COc1ccc(-c2cc(C(F)(F)F)nc(S(=O)(=O)CCC(=O)NC(C)C)n2)cc1 | 0 | 4 | -1 | 0 | nt | nt
CCOC(=O)c1cccc2c3c([nH]c12)C(C(=O)OCC)CCC3 (stereo not given) | 0 | -9 | 5.0* | -4 | 0 | -6
Cc1ccc(-c2n[nH]c(CNC(=O)N3CCCC3)n2)cc1 | 1 | 2 | -1 | 9 | nt | nt
COc1ccc(-c2nnc3ccc(SCc4ccccc4)nn23)cc1OC | 0 | -3 | 5.6* | -8 | 0 | 3
O=C(COc1cccc([N+](=O)[O-])c1)N/N=C/c1ccc([N+](=O)[O-])cc1 | 0 | -14 | 1 | -11 | nt | nt
Cc1ccc(OCC(=O)NNC(=O)c2ccco2)cc1 | 0 | 11 | 1 | 2 | nt | nt
COc1ccc(C2CC(c3ccccc3)=NN2C(=O)CSc2cccc[n+]2[O-])cc1 (stereo not given) | 0 | -1 | 5.0* | 5 | 0 | 3
CC1CCN(c2c(NCc3ccc(C(=O)NCCc4ccccc4)cc3)c(=O)c2=O)CC1 | 0 | 3 | 5.2* | -9 | 1 | -8
O=C1CN(c2ccc(S(=O)(=O)N3CCCC3)cn2)CCN1 | 0 | -9 | 1 | 5 | nt | nt
O=C(Nc1cccc2ncccc12)C12CC3CC(CC(C3)C1)C2 | 0 | 12 | 1 | -10 | nt | nt
COc1cc(/C=N/NC(=O)c2ccc(N(C)S(=O)(=O)c3ccccc3)cc2)ccc1O | 0 | 5 | 9.3* | -9 | 1 | -3
Cc1ccc(Cl)cc1NC(=O)CN(c1ccc(Cl)cc1)S(C)(=O)=O | 0 | 1 | -1 | 13 | nt | nt
O=C(CNC(=O)c1cccs1)OCc1c(Cl)cccc1Cl | 0 | -8 | 5.4* | 1 | 0 | -3
COc1ccc(-n2nnnc2SCC(=O)Nc2ccc3c(c2)OCCO3)cc1OC | 0 | -3 | -1 | 1 | nt | nt
O=C(C1CCN(Cc2nc3ccccc3[nH]2)CC1)N1CCN(C2CCCCC2)CC1 | 0 | 9 | 0 | -5 | nt | nt
CCOC(=O)c1c(NC(=O)CSc2nnc3ccccn23)sc2c1CCCC2 | 0 | 11 | 6.8* | -2 | 1 | 6
O=C(Cc1cn(-c2ccc(Nc3ccccc3)nn2)c2ccccc12)NCc1nc2ccccc2[nH]1 | 0 | -1 | 5.3* | -10 | 0 | -6
O=C(NC1CCOC1)c1cc(COc2ccc3ncccc3c2)on1 (stereo not given) | 0 | -3 | 5.2* | 19 | 0 | -13
CCC(C)NS(=O)(=O)c1ccc(OC)c(Br)c1 (stereo not given) | 1 | 9 | 0 | 8 | nt | nt
O=C(Nc1nc(-c2ccccn2)cs1)c1ccccc1[N+](=O)[O-] | 0 | 44 | 5.4* | 54* | 0 | -7
O=C(O)CCC/C=C\C[C@@H]1[C@@H](/C=C/[C@@H](O)C2Cc3ccccc3C2)[C@@H](F)C[C@@H]1O | nt | 6 | 5.0* | nt | -1 | 2
